Hits are enriched below; roughly 19% of the tested compounds scored in any of these assays.
HT1080-NT tox: kills 2HG-producing HT-1080-NT fibrosarcoma cells; hit rate 1.6% among 360,000; AID 686970; Potency, µM (highest dose often 46.1 µM), inactives show at the highest dose activity, negative = less viability, most hits filed as cytotoxic; HT-1080-NT fibrosarcoma viability, CellTiter-Glo ATP luminescence, 48 h;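 also: NT is the 2HG producing partner of a matched IDH1 knockdown line; potency is read from the fitted curve at half-maximal effect; 0% = DMSO-treated cells and -100% = media-only wells without cells; nearly all actives have a fitted effect of over 55% in size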
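HT-1080-NT; 750 cells/well; 5% FBS RPMI; 48 h compound, 37 degrees C; CellTiter-Glo luminescence; curve fitting and curve-class assignment.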
TDP1 cell noCPT: qHTS for Inhibitors of human tyrosyl-DNA phosphodiesterase 1 (TDP1): qHTS in cells in absence of CPT | hit rate 15% among 420,000 | Potency, µM (doses to about 46.2 µM), inactives show top-dose activity change, negative = growth inhibition, most hits filed as inhibitors | DT40 Tdp1-/- hTDP1 cells, no CPT, ATP luminescence, 48 h | AID 686978, 2013; also: potency is read from the fitted curve at half-maximal effect; nearly all actives have a fitted effect of over 55% in size
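Growth of hTDP1-complemented DT40 Tdp1-knockout cells is measured by ATP luminescence after at least 48 hr compound exposure at 37 °C, with DMSO substituting for the 20 nM CPT used in the parallel screen.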
TDP1 cell CPT: DT40-hTDP1 cell growth loss with CPT. AID 686979. chicken DT40 Tdp1-/-;hTDP1 cells + 20 nM CPT, ATP luminescence, 48 h. hit rate 12% among 420,000. Potency, µM (titrated, usually from 46.2 µM), inactives show top-dose activity change, negative = growth inhibition, actives largely listed as inhibitors; also: potency is read from the fitted curve at half-maximal effect; nearly all actives have a fitted effect of over 55% in size
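Cell growth measured by CellTiter-Glo luminescence after a minimum 48 h, 37 C compound exposure with 20 nM CPT in Tdp1-knockout DT40 cells stably expressing hTDP1, seeded 400/well; qHTS titration format.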
HT1080 IDH1KD tx: kills HT-1080 cells with IDH1 knockdown; HT-1080 IDH1 knockdown viability, ATP luminescence, 48 h; Potency, µM (doses to about 46.1 µM), for the others: at the top dose activity, negative = toxicity, most hits filed as cytotoxic; hit rate 2% among 360,000; AID 686971;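 also: potency is read from the fitted curve at half-maximal effect; 0% = DMSO wells and -100% = cell-free medium wells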
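In this qHTS, HT-1080 cells depleted of IDH1 are exposed for 48 h at 37 °C to compound titrations. Toxicity is scored from CellTiter-Glo luminescence, with DMSO as full viability and medium alone as none.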
IL-1B inflam inh: blocks inflammasome-driven IL-1 beta release. THP-1 LPS/ATP IL-1B secretion, AlphaLISA, 16 h; active compounds read low. activity change, % at 57.5 µM. hit rate 4.7% among 360,000. AID 743279; in the data active = activity change below about -50%; inconclusive = mostly about -30% to -49%
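Secreted IL-1B measured by AlphaLISA bead assay after 16 h compound exposure of THP-1 cells; compounds (final up to 57.5 uM) added 1 h before LPS (250 ng/mL) and ATP (1.25 mM) stimulation; lower signal means less secretion.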
Starred values were filed as active, the others as inactive; ? = inconclusive; / = no result given; ! = a repeat was not active; [ ] = remark or other dose. Unless noted, calls follow the shape of the dose curve; as a rule, active = well fitted curve in the direction sought with a large enough effect; inconclusive = small, poorly fitted or top-dose-only effect, or another doubt; inactive = no such curve, though single readings can be large; an effect the other way counts as inactive or inconclusive. Unless noted, % is scaled to controls: 0 for no effect and ±100 for the full control effect.

SMILES | HT1080-NT tox | TDP1 cell noCPT | TDP1 cell CPT | HT1080 IDH1KD tx | IL-1B inflam inh
O=C(N/N=C/c1cccc(O)c1)c1csc2ccccc12 | -2% | 0.65µM* | ? | 1%[9.24 µM] | -11
CC(=O)c1c(-c2ccccc2)c2cc([N+](=O)[O-])ccc2[nH]c1=O | -2% | 15µM* | ? | -4% | -11
COC(=O)N1CCc2c(sc(NC(=O)C3COc4ccccc4O3)c2C(N)=O)C1 (stereo not given) | 1% | 16µM* | 15µM* | 2% | -28
COc1ccc2c(c1)NC(c1ccc(Cl)cc1)=NC(c1cccs1)=N2 | / | -76% | 29µM* | / | /
O=C(NCCCN1CCOCC1)c1cn(-c2ccccc2)nc1-c1ccc(Br)cc1 | -15% | 16µM* | ? | -26% | ?
CCOc1ccc(-c2nnc(SCC(=O)O)n2Cc2ccccc2)cc1 | 7% | 1% | -16% | 13% | 9
C=CC[C@@H](CC(=O)N[C@H](CO)Cc1ccccc1)C(=O)N[C@@H](COC(=O)[C@@H](CC=C)CC(=O)OC(C)(C)C)Cc1c[nH]c2ccccc12 | -5% | ? | 16µM* | -9% | -27
CCOc1cccc(C(=O)Nc2nc(-c3ccc(S(=O)(=O)N4CCOCC4)cc3)cs2)c1 | -5% | ? | ? | -17% | -9
COC(=O)c1ccc2nc(-c3ccc(Cl)cc3)c(Cc3cccc(Cl)c3)n2c1 | -3% | 18µM* | ? | 0% | 29
COc1ccc(-n2c(=O)c3c(c4cc(OC)ccc4n3C)n(Cc3c(F)cccc3Cl)c2=O)cc1 | / | -13% | -3% | / | /
CC(NC(=O)COC(=O)/C=C/c1ccc(Cl)cc1)c1ccccc1 (stereo not given) | 0% | ? | 14% | 2% | 5
CCN(CC)C(=O)c1cccc(-c2csc(C(O)c3cccc(Cl)c3)n2)c1 (stereo not given) | ? | 16µM* | ? | ? | -24
CCOc1ccc(N=c2scc(-c3ccccc3)n2CCO)cc1 | ? | 23µM* | 16µM* | -17% | -66*
CN(CC(=O)Nc1ccc(F)cc1)C(=O)c1cn(-c2ccccc2)nc1-c1cccs1 | -10% | ? | ? | -2% | -60*
Cc1cc(C)cc(N=c2c([N+](=O)[O-])nn(-c3ccc4c(c3)OCCO4)n2O)c1 | -6% | 2.9µM* | 2.6µM* | -28% | -19
CCOC(=O)CNC(=O)CSc1nc(C(C)C)nc2c1cnn2-c1ccccc1 | 16% | ? | -22% | 10% | 6
CC1=C(C#N)C(C(F)(F)F)(C(F)(F)F)N=C(c2ccco2)N1 | 8% | 16µM* | ? | 0% | -13
Cc1cccc(C)c1NC(=O)CNC(=O)c1ccccc1 | 18% | 0% | 12% | 5% | 9
Cc1ccc(C2CC2c2n[nH]c(=S)n2-c2ccc(C)cc2)cc1 (stereo not given) | -23% | ? | -33% | 0% | 21
C#CCNc1nc(CC)nc2c1nnn2Cc1ccccc1F | -27% | -22% | -20% | -20% | -2
CCOc1ccc(-c2c(C)nn3c(C)c(C(=O)NCCc4ccccc4)cnc23)cc1OCC | / | 5.2µM* | ? | / | /
COc1ccc(N(CC(O)Cn2c3ccccc3c3ccccc32)S(=O)(=O)c2ccccc2)cc1 (stereo not given) | -25% | ? | ? | ? | -23
O=S(=O)(/C(=C\c1ccc(C(F)(F)F)cc1)c1nc2ccccc2[nH]1)c1ccccc1 | 1.8µM* | 2.1µM* | 2.1µM* | 1.5µM* | -96*
COc1ccccc1CNC(=O)C1CC(c2c(Cl)cccc2Cl)=NO1 (stereo not given) | 1% | -29% | -26% | -6% | -14
COc1ccc(NCc2cc3cc(OC)ccc3[nH]c2=O)cc1 | -10% | 23µM* | 8.2µM* | -8% | -11
SMILES | HT1080-NT tox | TDP1 cell noCPT | TDP1 cell CPT | HT1080 IDH1KD tx | IL-1B inflam inh
Cc1ccc(N2CC(C(=O)N3CCC(C(=O)Nc4nnc(C(C)(C)C)s4)CC3)CC2=O)cc1 (stereo not given) | 1% | ? | 1% | 4% | ?
Cc1ccc(C(=O)NC(=S)Nc2ccc(-c3cc4ccccc4oc3=O)cc2)c(C)c1 | 6% | 23µM* | ? | 8% | -2
Cn1cc(-c2nc3cnc(N4CCOCC4)nc3n(C3CC3)c2=O)c2ccccc21 | / | -6% | -4% | / | /
CCC(=O)c1cn(CC(=O)Nc2cccc(C)c2)c2ccccc12 | 0% | -2% | -11% | -12% | 6
CCCCOc1ccc(C2=NC(c3ccccc3)=Nc3ccc(OC)cc3N2)cc1 | / | 23µM* | 16µM* | / | /
CCN(CC)Cc1cc2[nH]c3c4ccc(Cl)cc4ncc3c2cc1OC | 22µM*! | 5µM* | 3.2µM* | ? | -11
Cc1nc2ccc(C(=O)OC(C)C(=O)c3c(C)[nH]c4ccccc34)cc2nc1C (stereo not given) | / | 13µM* | ? | / | /
O=C(Nc1nc2ccc(S(=O)(=O)N3CCCC3)cc2s1)c1ccccn1 | 4% | 2.9µM* | 6.5µM* | -1% | -9
O=C(C1COc2ccccc2O1)N(Cc1cccnc1)c1nc2c(Cl)cccc2s1 (stereo not given) | / | ? | -2% | / | /
CCOC(=O)Cc1nc(-c2cccc(C(F)(F)F)c2)no1 | 15% | -3% | -1% | -2% | -20
COc1cc2cc(C(=O)NC(C)c3cccc4ccccc34)c(N)nc2cc1OC (stereo not given) | 26µM* | 16µM* | 26µM* | 18µM* | ?
COc1ccc(C(=O)Nc2ccccc2N2CCOCC2)cc1S(=O)(=O)N1CCCC1 | 8% | 18µM* | ? | 13% | 8
O=C(NCc1ccco1)c1ccc2sc([C@H]3C[C@H](O)[C@@H](CO)O3)nc2c1 | 18% | -7% | ? | 0% | 2
Cc1cnc(C(=O)NCc2c(C)ncc3c2CCN(C(=O)/C=C/c2cccs2)C3)cn1 | / | -18% | 0.0046µM* | / | /
Cc1ccc(OCCN2CCN(C(=O)CCC(=O)Nc3nnc(C)s3)CC2)cc1 | 16% | -5% | -11% | 10% | 44
O=C(CCn1c(=O)oc2ccccc21)Nc1ccc2c(c1)OCCO2 | 14% | -21% | -24% | 3% | -16
CC(=O)Nc1ccc(S(=O)(=O)N[C@@H](C)C(=O)OCC(=O)c2ccc(C)cc2)cc1 | 1% | 5% | -5% | -1% | 2

High-throughput results (PubChem)
